Several values for one entry are separate records, joined by “and”; a condition that tells them apart may be missing. Equal values may be shown once. Screen size: about 69,000 compounds; about 2,600 (3.8%) were called active. No stated cut-off is given here; in the data, active means activity change below about -70% (passing the limit was not always enough); inconclusive means no clear call, values can overlap the other calls. The sample as a whole holds a higher share of actives than the screen did.
Assay: T. gondii growth inhibition with IFN-gamma, primary screen, cell-based (AID 1259416);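 further: host cells are HeLa cells infected with Toxoplasma gondii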
Details: Toxoplasma gondii growth in IFN-gamma-treated host cells; hits give low values; concentration not given here
With CCCC1CCC(c2ccc(-c3ccc(CC)cn3)cc2F)CC1 (configuration not stated) the activity change, negative = inhibition was -76% (active). For Cc1cccc(Nc2nc(C(=O)Nc3cccc4c3CCCC4)nc3ccccc23)c1, the activity change, negative = inhibition was -67.4% (inactive). For CN(C[C@@H]1[C@H](c2ccccc2)[C@@H](CO)N1Cc1ccccn1)S(C)(=O)=O, the activity change, negative = inhibition was 2.44% (inactive). With Cc1nc2ccccc2c(=O)n1-c1cccc2ccccc12 the activity change, negative = inhibition was 0.633% (inactive). In the case of Cc1ccc(C(=O)Nc2ccc(Oc3ccc(C(C)(C)C)cc3)nc2)cc1, the activity change, negative = inhibition was -31.5% (inactive). In the case of CS(=O)(=O)Nc1ccc(-n2cnc(-c3ccccc3)c2)cn1, the activity change, negative = inhibition was 11.6% (inactive). For CCOc1cccc(CC(=O)N2CCc3c([nH]c4ccccc34)C2c2ccc(OC)cc2)c1OCC (configuration not stated), the activity change, negative = inhibition was 213% (inactive). In the case of Cc1ccc(NC(=O)CN2C(=O)CCc3cc(S(=O)(=O)N4CCCCC4C)ccc32)cc1N(C)C (configuration not stated), the activity change, negative = inhibition was -103% (active). In the case of COc1ccc(NS(=O)(=O)c2ccc(NC(=S)NC(=O)c3cccs3)cc2)nn1, the activity change, negative = inhibition was 1.98% (inactive). For CN(C)C(=O)[C@@H]1CCS(=O)(=O)[C@H]2CN(C(=O)NCc3ccccc3)C[C@@H]12, the activity change, negative = inhibition was 7.18% (inactive). With Cn1cc(C(CNC(=O)Nc2cccc(F)c2)c2cccnc2)c2ccccc21 (configuration not stated) the activity change, negative = inhibition was 27% (inactive). With CC(=O)NC1(c2ccc(F)cc2)CCN(Cc2ccc(Oc3ncccn3)cc2)CC1 the activity change, negative = inhibition was 9.39% (inactive). In the case of COc1cccc(NC(=O)Nc2ccc3c(c2)C(=O)N(C)C[C@@H](OC)[C@H](C)CN(CC2CC2)[C@H](C)CO3)c1, the activity change, negative = inhibition was 63.1% (inactive). With CC(=O)Nc1ccc(-c2cn3nc(C)c(C)nc3n2)cc1 the activity change, negative = inhibition was -0.582% (inactive). In the case of Cc1nc(N)nc(C)c1CC(=O)N1CCC2(CCOCC2)CC1, the activity change, negative = inhibition was -82.2% (active). For Cc1ccc(C(=O)N2CCC3(CC2)C(=O)N(C)CCN3CC2CC2)cn1, the activity change, negative = inhibition was 1.05% (inactive). With CCOCCn1nc(C)cc1C(=O)N1CCCC2(CNC(=O)O2)C1 (configuration not stated) the activity change, negative = inhibition was -0.947% (inactive). In the case of CCOc1ccccc1NC(=O)C(=O)NCCc1csc(-c2cccc(F)c2)n1, the activity change, negative = inhibition was -13.3% (inactive). With Clc1cccc(CN2CC3CCCC(C2)C3N2CCOCC2)c1Cl (configuration not stated) the activity change, negative = inhibition was 9.4% (inactive). With CO[C@H](c1ccccc1)c1n[nH]c(Cc2ccccc2)n1 the activity change, negative = inhibition was 0.899% (inactive). With CCOc1ccc(-c2nc3c(s2)CN(S(=O)(=O)c2cccc(C)c2)CC3)cc1 the activity change, negative = inhibition was 4.52% (inactive). For CC(C)(C)c1nc(-c2cccc(NS(=O)(=O)c3c(F)cccc3F)c2F)c(-c2ccnc(N)n2)s1, the activity change, negative = inhibition was -83.7% (active). For C/C(=N/N1CCN(Cc2cccc3ccccc23)CC1)c1cccnc1, the activity change, negative = inhibition was -96% (active). In the case of CN(C)c1nc2c(c(=O)[nH]1)CCN(C(=O)C1(c3ccc(Cl)cc3)CCC1)C2, the activity change, negative = inhibition was -11.9% (inactive). In the case of N#Cc1ccccc1SCc1ccccc1, the activity change, negative = inhibition was 27% (inactive). With Cc1nc(OCC(=O)Nc2cccc(Cl)c2)c2ccccc2n1 the activity change, negative = inhibition was -0.194% (inactive). With Cc1ccc(CN2CCC3(CC2)CC(NC(=O)C2CC2)CCO3)cc1C (configuration not stated) the activity change, negative = inhibition was -5.15% (inactive). With CC(NC(=O)CCc1c[nH]c2ccccc12)c1cn2ncsc2n1 (configuration not stated) the activity change, negative = inhibition was 23.4% (inactive). In the case of CC1CCN(C(=O)c2cc(=O)n(CC(=O)Nc3ccc(C(C)C)cc3)c3ccccc23)CC1, the activity change, negative = inhibition was -28.9% (inactive). For Cc1c(Br)c(C(F)(F)F)nn1CC(=O)N1CCCCC1, the activity change, negative = inhibition was 2.94% (inactive). With N#Cc1cccc(-c2ccc3c(c2)[C@H]2[C@H](CCN2S(=O)(=O)c2ccc(F)cc2)[C@@H](CO)N3)c1 the activity change, negative = inhibition was -42.4% (inactive). In the case of C[C@H](CO)N1C[C@H](C)[C@@H](CN(C)Cc2ccc(C(F)(F)F)cc2)Oc2c(NC(=O)NC3CCCCC3)cccc2C1=O, the activity change, negative = inhibition was -53.4% (inactive). With Cc1ccc2c(c1)C1CN(C)CCC1N2S(=O)(=O)c1ccc(Oc2ccc([N+](=O)[O-])cc2)cc1 (configuration not stated) the activity change, negative = inhibition was -88.8% (active). For O=C1CCCCC(=O)c2ccccc2N1, the activity change, negative = inhibition was -17.8% (inactive). For Cc1ccc(-c2nn(C(C)(C)C)c3ncnc(N)c23)cc1, the activity change, negative = inhibition was -84% (active) and -73.5% (active). With COc1ccccc1NC(=O)c1nnn(Cc2nc(-c3cccc(OC)c3OC)oc2C)c1C the activity change, negative = inhibition was -83.3% (active). In the case of COc1ccc(OCC(=O)N2CCC3(CC2)Nc2ccc(Cl)cc2-n2cccc23)cc1, the activity change, negative = inhibition was 25.9% (inactive). For CC(Cc1ccco1)NC(=O)c1nc(Nc2ccccc2)c2ccccc2n1 (configuration not stated), the activity change, negative = inhibition was -47% (inactive). In the case of Cc1nc2ccccn2c1C(=O)N1CCCC(Cn2cc(C3CC3)nn2)C1 (configuration not stated), the activity change, negative = inhibition was 26.9% (inactive). In the case of O=C(O)CC1CCC(c2ccc(-c3ccc(Nc4ccc(C(F)(F)F)nc4)cn3)cc2)CC1 (configuration not stated), the activity change, negative = inhibition was -61.2% (inactive). In the case of O=C(Nc1cccc(Cl)c1)c1c(O)c2cccnc2n(-c2ccc(F)cc2)c1=O, the activity change, negative = inhibition was 195% (inactive). For COC(=O)Nc1nc2ccc(C(=O)C3CC3)cc2[nH]1, the activity change, negative = inhibition was -69.3% (inactive). In the case of CC(C)Cn1ncc2c1NC(=O)CC2c1csc(-c2ccccc2)n1 (configuration not stated), the activity change, negative = inhibition was -98.9% (active). With Cc1cc(C)nc(N2CCN(c3c4c(nc5c(-c6ccccc6)c(C)nn35)CCC4)CC2)n1 the activity change, negative = inhibition was -75.6% (active). In the case of Cc1cc(-c2cc(C3CCN(C(=O)C4CC(=O)C4)C3)ccn2)ccc1F (configuration not stated), the activity change, negative = inhibition was 14.5% (inactive). For COCCn1c(C(=O)NCCCN(C)C)cc2c1c1ccccc1n2C, the activity change, negative = inhibition was -12.8% (inactive). With C[C@@H]1CN([C@H](C)CO)C(=O)c2cc(NC(=O)Cc3ccccc3)ccc2O[C@@H](C)CCCCO[C@@H]1CN(C)Cc1ccncc1 the activity change, negative = inhibition was 31.6% (inactive). For CNC[C@H]1OCCCC[C@@H](C)Oc2ccc(NS(=O)(=O)c3ccc(F)cc3)cc2C(=O)N([C@H](C)CO)C[C@H]1C, the activity change, negative = inhibition was 193% (inactive). For Cc1nc(CN2CCCn3nnc(COC(C)C)c3C2)cs1, the activity change, negative = inhibition was 9.42% (inactive). With COc1ccc2c3c(n(C)c2c1)[C@H](CO)N(C(=O)Nc1cccc(F)c1)CC31CN(Cc2nccs2)C1 the activity change, negative = inhibition was -24.3% (inactive). With OC(Cn1cnc(-c2ccccc2)c1-c1ccccc1)Cn1c2ccccc2c2ccccc21 (configuration not stated) the activity change, negative = inhibition was -85.9% (active). For CN(Cc1noc(C2CCC2)n1)Cc1ncccc1C(=O)O, the activity change, negative = inhibition was -0.548% (inactive). For C[C@@H]1CN([C@@H](C)CO)C(=O)c2cc(NS(=O)(=O)c3ccccc3)ccc2O[C@@H](C)CCCCO[C@H]1CN(C)C(=O)C1CCCCC1, the activity change, negative = inhibition was -14.8% (inactive). For Cc1cc(N2CCC(C(=O)Nc3nnc(-c4cccnc4)s3)CC2)n2ncnc2n1, the activity change, negative = inhibition was -5.63% (inactive). With Cc1nc(-c2cccc(F)c2)sc1CCNC(=O)C12CC3CC(CC(C3)C1)C2 the activity change, negative = inhibition was -46.4% (inactive). For Cc1cccc(Nc2nc(C(=O)Nc3cccc(Cl)c3C)nc3ccccc23)c1, the activity change, negative = inhibition was -75.4% (active). For Cc1nc2nc(Cc3ccc(Cl)cc3)[nH]n2c(=O)c1Cc1ccccc1, the activity change, negative = inhibition was 4.81% (inactive). For CN1CCO[C@@H]2CN(C(=O)CC3Cc4ccccc4C3)C[C@@H]2C1, the activity change, negative = inhibition was 112% (inactive). In the case of Cc1c(CN(C)C(=O)COc2cccnc2)[nH]c2ccccc12, the activity change, negative = inhibition was 66.9% (inactive). In the case of C=CCN(Cc1ccccc1Cl)C(=O)c1ccc(CN(C)C)o1, the activity change, negative = inhibition was -46.3% (inactive). For COc1ccc(C(=O)N2CC(C(=O)N3CCOCC3)C3(CCOCC3)C2)cc1 (configuration not stated), the activity change, negative = inhibition was 2.42% (inactive). With Cc1ccc(C(=O)N2CCC3(CC2)CCN(c2cnn(C)c2)C3=O)cc1 the activity change, negative = inhibition was 19.8% (inactive). With COc1ccc(-c2nc(C)c(CCNS(=O)(=O)c3ccccc3)s2)cc1OC the activity change, negative = inhibition was 132% (inactive). In the case of O=C(N[C@H]1C[C@H]2C(=O)NCC(=O)N2C1)c1cccc(Cn2cccn2)c1, the activity change, negative = inhibition was -5.16% (inactive). With COc1cccc(-c2nc3c(s2)CN(S(=O)(=O)c2cccc(F)c2)CC3)c1 the activity change, negative = inhibition was -87.6% (active). In the case of COCCN1CC[C@@H]2C[C@@H](C(=O)N3CCCCO3)O[C@@H]2C1, the activity change, negative = inhibition was -6.09% (inactive). In the case of Fc1ccc2c(c1)C(c1cccnc1)=NNC(c1cccs1)=N2, the activity change, negative = inhibition was -8.32% (inactive). In the case of C[C@H]1CN([C@@H](C)CO)C(=O)c2ccccc2-c2ccccc2CO[C@H]1CN(C)C(=O)Nc1ccc(-c2ccccc2)cc1, the activity change, negative = inhibition was -62.1% (inactive). With C=CCn1c(SCc2ccc(C(=O)NCCO)cc2)nc2ccccc2c1=O the activity change, negative = inhibition was -34.4% (inactive). With O=C(NCc1cccnc1)c1ccc(N2CCC(NC3C4CC5CC(C4)CC3C5)CC2)cc1 (configuration not stated) the activity change, negative = inhibition was 5.88% (inactive). With O=C(Cn1ncc2c(N3CCN(c4ccccc4)CC3)ncnc21)Nc1ccc(Cl)cc1 the activity change, negative = inhibition was -12.8% (inactive). In the case of CCN1CCN(c2nc(-c3ccc(OC)cc3)nc3ccccc23)CC1, the activity change, negative = inhibition was -47.8% (inactive). For CCSc1nc(CC(=O)NCc2nnc3n2CCC3)cs1, the activity change, negative = inhibition was -48.7% (inactive). In the case of CC(=O)N1C[C@@H]2[C@H](c3ccccc31)[C@H](CO)N2Cc1ccc(Cl)cc1, the activity change, negative = inhibition was 2.64% (inactive). For Clc1ccc(Cn2ncc3c(NCc4cccnc4)ncnc32)cc1, the activity change, negative = inhibition was -81.5% (active). For C[C@H]1CN([C@@H](C)CO)C(=O)c2cccc(NC(=O)C3CCOCC3)c2O[C@@H]1CN(C)C(=O)Nc1cccc2ccccc12, the activity change, negative = inhibition was 5.47% (inactive). For c1ccc(N2CCN(N=C3c4ccccc4-c4ccccc43)CC2)nc1, the activity change, negative = inhibition was -103% (active). For CN1CC[C@H](c2c(O)cc(O)c3c(=O)cc(-c4ccccc4Cl)oc23)[C@H](O)C1, the activity change, negative = inhibition was -76.7% (active). With CN(C)c1ncnc2c1CCN(C(=O)c1ccnnc1)CC2 the activity change, negative = inhibition was -0.9% (inactive). In the case of CC(C)c1cc(CN(C)C(=O)c2ccc(C#CC(C)(C)O)o2)on1, the activity change, negative = inhibition was 1.77% (inactive). For Cc1cc(C)c(C#N)c(Sc2ccc(Cl)cc2)n1, the activity change, negative = inhibition was -73.5% (active). For Cn1nc(C(=O)NCC2CCC(c3nnc(-c4ccncc4)o3)CC2)ccc1=O (configuration not stated), the activity change, negative = inhibition was 24.6% (inactive). For CN(Cc1cccnc1)C1COC2(CCN(Cc3cccs3)CC2)C1 (configuration not stated), the activity change, negative = inhibition was 1.79% (inactive). In the case of Cc1nn(C)c2c1C(c1cc(F)ccc1-n1cccn1)CC(=O)N2 (configuration not stated), the activity change, negative = inhibition was -37.8% (inactive). For CCC(c1ccccn1)N(C)C1CCNCC1 (configuration not stated), the activity change, negative = inhibition was 16.8% (inactive). In the case of CCN1CCN(c2ncnc3sc(C(=O)NCCc4c[nH]c5ccc(Cl)cc45)c(C)c23)CC1, the activity change, negative = inhibition was -83.1% (active). In the case of O=C(CC1Nc2c3ccccc3nc(=S)n2C1=O)N1CCN(c2ccc(Cl)cc2)CC1 (configuration not stated), the activity change, negative = inhibition was -16.2% (inactive).

— PubChem BioAssay AID1259416 (Broad Institute, 2018)
